Source: PubChem BioAssay AID540256 (National Center for Advancing Translational Sciences (NCATS), 2011)
Among all 300,000 compounds or so, about 3,700 (1.2%) were called active. Not shown: some 20% with an inconclusive outcome. The call rests on the fitted dose curve; tested in HEK293 cells. The entries come from a sample that favours actives as a whole.

Assay: qHTS for Inhibitors of binding or entry into cells for Lassa Virus; further: nearly all actives have a fitted effect of over 50% in size
Conditions: Lassa virus pseudotype entry inhibition, cell reporter; series mostly up to 37.9 µM; activity change, negative = inhibition: at the top concentration
On the % scale 0 is the no-effect control and ±100 the full control effect; potency means the concentration at half of the fitted maximal effect.

Row | Compound | activity change, negative = inhibition | Potency
1 | Cc1ccc(S(=O)(=O)NC(=O)Nc2nc(-c3ccc(F)c(F)c3)cs2)cc1 | 10.2% (inactive) | 
2 | CCOC(=O)C1CCN(C(=O)C2CCCN(S(=O)(=O)c3ccc(OC)c(Cl)c3)C2)CC1 (configuration not stated) | -4.15% (inactive) | 
3 | COc1cccc(NC(=O)c2ccc3c(SCC(=O)O)c4c(nc3c2)CCCC4)c1 | 17.5% [at 46.1 µM] (inactive) | 
4 | CCCCOc1ccc(N(CC(=O)NCC2CCCO2)C(=O)CCC(=O)Nc2cc(C)ccn2)cc1 (configuration not stated) |  | 23.1 µM (active)
5 | COc1ccc(C(=O)Nc2cccc(/C=C(/CCC(=O)O)c3nc4ccccc4s3)c2)cc1 | 14.6% [at 46.1 µM] (inactive) | 
6 | Cc1cc(C2=NNC(=Nc3ccc(S(=O)(=O)N4CCOCC4)cc3)SC2)c(C)n1CC1CCCO1 (configuration not stated) | 0.163% [at 46.1 µM] (inactive) | 
7 | CC(=O)Nc1ccc(S(=O)(=O)NCC(=O)OCC(=O)c2ccc[nH]2)cc1 | -0.036% (inactive) | 
8 | O=C1CCc2cc(S(=O)(=O)Nc3ccc(C(F)(F)F)cc3)cc3c2N1CC3 | 0.263% (inactive) | 
9 | COc1cccc(Nc2ncccc2C(=O)O)c1 | 12.8% (inactive) | 
10 | COc1ccc(OC)c(NC(=O)c2sc3nc(C)cc(C)c3c2N)c1 | 4.31% [at 46.1 µM] (inactive) | 
11 | Cc1ccc(Nc2nnc(SCc3ccccc3)s2)cc1 | 4.02% (inactive) | 
12 | Cc1cc(NC(=O)CCC(=O)N(CC(=O)NCC2CCCO2)c2ccccc2)no1 (configuration not stated) | 14% (inactive) | 
13 | COC(=O)c1sc(N2CCN(Cc3ccccc3)CC2)nc1N | -10.1% [at 46.1 µM] (inactive) | 
14 | CC(C)Sc1nc(N)nc2c1ncn2C1OC(CO)C(O)C1O (configuration not stated) | 10.1% [at 46.1 µM] (inactive) | 
15 | CCCCN1Cc2c(nc3cc(-c4ccccc4)[nH]n3c2=O)C1=O | 7.74% (inactive) | 
16 | CCOc1ccc(N(Cc2ccccc2)C(=O)c2nc(S(C)(=O)=O)ncc2Cl)cc1 |  | 2.51 µM (active)
17 | COC(=O)c1ccc(NS(=O)(=O)c2cc3c4c(c2)C(C)C(=O)N4CCC3)cc1 (configuration not stated) | -10.9% (inactive) | 
18 | Cc1ccc(/C=N/NC(=O)C2=NNC(c3ccccc3)(c3ccccc3)C2)c(O)c1 |  | 14.1 µM (active)
19 | C=CCNC(=O)c1ccc(C)c(Br)c1 | -4.34% (inactive) | 
20 | c1ccc2c(c1)OCC(CNc1ncnc3nc[nH]c13)O2 (configuration not stated) | 9.89% (inactive) | 
21 | Fc1ccc(-c2nc(Nc3cccc(Cl)c3)nc3c2COc2ccccc2-3)cc1 | -1.69% [at 46.1 µM] (inactive) | 
22 | O=C(Nc1cccc(C(=O)NC2CC2)c1)c1ccc(F)c(S(=O)(=O)N2CCOCC2)c1 | 2.79% (inactive) | 
23 | O=C(COc1ccc(S(=O)(=O)N2CCOCC2)cc1Cl)N1CCOCC1 | 0.861% (inactive) | 
24 | Cc1ccc(NC(=O)C2CC2)cc1S(=O)(=O)N1CCOCC1 | 0% [at 46.1 µM] (inactive) | 
25 | Cc1cc(C)nc(Nc2cc([N+](=O)[O-])ccc2C)n1 | -1.28% (inactive) | 
26 | C[C@]12CCC(=O)C=C1C=CC1C2CC[C@@]2(C)C1CC[C@@]21CCC(=O)O1 (some centres not stated) | 7.55% [at 46.1 µM] (inactive) | 

Row | Compound | activity change, negative = inhibition | Potency
27 | S=C(Nc1ccccc1)Nc1ccc2ccccc2c1 | 14.6% [at 46.1 µM] (inactive) | 
28 | Nc1cccnc1Sc1ccccc1 | 6.71% (inactive) | 
29 | Cc1c[n+]([O-])ccc1[N+](=O)[O-] | 7.49% [at 46.1 µM] (inactive) | 
30 | Cc1cccc(Cn2c(N3CCN(c4ccccc4)CC3)nc3c2c(=O)n(C)c(=O)n3C)c1 |  | 5.8 µM (active)
31 | CC(C)(C)c1ccc(Oc2ccc(N)cc2)cc1 |  | 0.651 µM (active)
32 | Cc1cc(C)c2nc(SCCC#N)nc(C)c2c1 | 9.06% (inactive) | 
33 | CC(C)(CNC(=O)Cc1ccc(Cl)cc1Cl)N1CCOCC1 | 12.5% [at 46.1 µM] (inactive) | 
34 | O=C(NCCc1ccc(Cl)cc1)c1ccc2c(c1)N(Cc1ccc(F)cc1)C(=O)CS2 | 0.26% [at 46.1 µM] (inactive) | 
35 | Cc1ccc(S(=O)(=O)NCCC(=O)OCC(=O)N(C)c2ccccc2)cc1 | 6.99% [at 46.1 µM] (inactive) | 
36 | C/C(=N\NC(=O)c1ccccc1F)c1ccccn1 |  | 7.08 µM (active)
37 | CC12C=C(C=Cc3ccc(F)cc3)C(C)(C1)C(c1ccc(F)cc1)CC2=O (configuration not stated) | -4.68% [at 14.3 µM] (inactive) | 
38 | CC(=O)c1ccc(S(=O)(=O)NC2CC(=O)N(c3ccc4c(c3)OCCO4)C2)cc1 (configuration not stated) | -2.24% (inactive) | 
39 | CCC(=O)c1cn(CCOc2ccccc2OC)c2ccccc12 | -26.8% (inactive) | 
40 | CCCOc1ccc(C(=O)NCCc2ccccc2)cc1 |  | 2.51 µM (active)
41 | O=C(O)CCCCc1nc2ccccc2s1 | -0.106% (inactive) | 
42 | CC1=NN(C(N)=S)C(=O)C1N=Nc1cc(Cl)ccc1Cl (configuration not stated) | 13.6% [at 46.1 µM] (inactive) | 
43 | COc1ccc(-c2csc(NC(=O)c3ccc(N4C(=O)CCC4=O)cc3)n2)cc1OC | 0.29% (inactive) | 
44 | COc1ccc2nc(Nc3nc(-c4ccncc4)cs3)sc2c1 | -4.91% [at 46.1 µM] (inactive) | 
45 | COc1cccc(-c2n[nH]c3c2C(c2cccc(O)c2)N(C)C3=O)c1 (configuration not stated) | -0.126% [at 46.1 µM] (inactive) | 
46 | CS(=O)(=O)Nc1ccc(C2=NN(S(C)(=O)=O)C(c3cccs3)C2)cc1 (configuration not stated) | -10.6% (inactive) | 
47 | CCCC(O)(c1ccccc1)C(c1ccccc1)c1ccccn1 (configuration not stated) | 13.1% [at 46.1 µM] (inactive) | 
48 | CCOc1ccc(C(=O)CCC(=O)NC2=NCCS2)cc1 | 2.25% (inactive) | 
49 | C=C(C)COc1ccc(-c2n[nH]c(C)c2-c2ccccc2OC)c(O)c1 |  | 7.08 µM (active)
50 | Cc1cc(C)nc(Nc2n[nH]c(-c3ccccc3N)n2)n1 |  | 6.31 µM (active)
51 | COc1ccc(CCN2C(=O)c3[nH]nc(-c4ccccc4O)c3C2c2ccc(C)cc2)cc1OC (configuration not stated) |  | 10 µM (active)
52 | c1ccc2c(c1)OC1OC2Oc2ccccc21 | 2.34% [at 46.1 µM] (inactive) | 
